Here are results for 23 targets from the supplement of paper PMC10849652.

The full data set covers some 7,900 targets. This sample favours those with a hit. About 0.6% of all pairs of compound and target were hits. Values without a mark were called inactive.

Chain of UniProt Q9H0C8 (Q9H0C8 whole entry, looked up): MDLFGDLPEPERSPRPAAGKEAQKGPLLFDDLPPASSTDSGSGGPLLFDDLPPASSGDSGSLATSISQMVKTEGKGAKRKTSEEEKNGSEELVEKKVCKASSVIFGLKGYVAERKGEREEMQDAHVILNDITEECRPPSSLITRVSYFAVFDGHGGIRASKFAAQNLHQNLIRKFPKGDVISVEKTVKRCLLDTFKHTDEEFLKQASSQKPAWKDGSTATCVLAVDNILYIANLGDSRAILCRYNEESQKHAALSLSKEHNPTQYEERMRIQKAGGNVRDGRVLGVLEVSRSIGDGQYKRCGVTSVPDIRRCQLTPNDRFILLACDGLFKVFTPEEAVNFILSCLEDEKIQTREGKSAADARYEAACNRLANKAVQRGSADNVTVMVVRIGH
Chain of UniProt P01116 (P01116 whole entry, looked up): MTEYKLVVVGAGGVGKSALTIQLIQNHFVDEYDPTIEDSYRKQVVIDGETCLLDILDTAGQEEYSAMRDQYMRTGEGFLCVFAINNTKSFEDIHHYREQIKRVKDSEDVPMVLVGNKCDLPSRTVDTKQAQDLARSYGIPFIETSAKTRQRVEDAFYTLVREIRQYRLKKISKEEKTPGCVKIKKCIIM
Chain of UniProt Q6P9B9 (Q6P9B9 whole entry, looked up): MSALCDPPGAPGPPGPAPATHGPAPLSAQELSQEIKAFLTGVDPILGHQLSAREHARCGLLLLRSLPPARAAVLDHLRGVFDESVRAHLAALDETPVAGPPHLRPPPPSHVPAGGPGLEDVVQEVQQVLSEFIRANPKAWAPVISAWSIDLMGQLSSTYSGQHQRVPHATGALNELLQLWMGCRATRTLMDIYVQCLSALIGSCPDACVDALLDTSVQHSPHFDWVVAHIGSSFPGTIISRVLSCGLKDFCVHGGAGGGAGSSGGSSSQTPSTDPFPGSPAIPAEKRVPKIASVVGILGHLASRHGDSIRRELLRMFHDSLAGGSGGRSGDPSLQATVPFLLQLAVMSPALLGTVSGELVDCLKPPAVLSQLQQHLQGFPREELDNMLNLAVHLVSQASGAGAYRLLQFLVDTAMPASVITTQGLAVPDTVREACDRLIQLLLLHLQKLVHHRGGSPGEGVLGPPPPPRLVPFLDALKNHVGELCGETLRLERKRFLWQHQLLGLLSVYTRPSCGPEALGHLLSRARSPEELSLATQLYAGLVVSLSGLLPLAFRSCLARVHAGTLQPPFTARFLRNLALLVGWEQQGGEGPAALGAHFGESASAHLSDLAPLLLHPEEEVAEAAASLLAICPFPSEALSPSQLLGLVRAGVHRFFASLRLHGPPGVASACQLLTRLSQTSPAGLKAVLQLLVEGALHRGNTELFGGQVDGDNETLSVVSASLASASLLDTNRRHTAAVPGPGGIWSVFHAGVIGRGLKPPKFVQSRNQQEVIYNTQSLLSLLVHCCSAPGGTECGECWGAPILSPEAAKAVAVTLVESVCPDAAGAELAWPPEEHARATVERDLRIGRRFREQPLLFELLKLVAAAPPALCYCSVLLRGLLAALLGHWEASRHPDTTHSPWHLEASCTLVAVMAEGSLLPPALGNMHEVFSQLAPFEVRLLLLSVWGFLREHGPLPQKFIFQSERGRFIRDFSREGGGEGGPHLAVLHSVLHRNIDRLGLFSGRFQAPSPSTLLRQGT
Chain of UniProt P32019 (P32019 whole entry, looked up): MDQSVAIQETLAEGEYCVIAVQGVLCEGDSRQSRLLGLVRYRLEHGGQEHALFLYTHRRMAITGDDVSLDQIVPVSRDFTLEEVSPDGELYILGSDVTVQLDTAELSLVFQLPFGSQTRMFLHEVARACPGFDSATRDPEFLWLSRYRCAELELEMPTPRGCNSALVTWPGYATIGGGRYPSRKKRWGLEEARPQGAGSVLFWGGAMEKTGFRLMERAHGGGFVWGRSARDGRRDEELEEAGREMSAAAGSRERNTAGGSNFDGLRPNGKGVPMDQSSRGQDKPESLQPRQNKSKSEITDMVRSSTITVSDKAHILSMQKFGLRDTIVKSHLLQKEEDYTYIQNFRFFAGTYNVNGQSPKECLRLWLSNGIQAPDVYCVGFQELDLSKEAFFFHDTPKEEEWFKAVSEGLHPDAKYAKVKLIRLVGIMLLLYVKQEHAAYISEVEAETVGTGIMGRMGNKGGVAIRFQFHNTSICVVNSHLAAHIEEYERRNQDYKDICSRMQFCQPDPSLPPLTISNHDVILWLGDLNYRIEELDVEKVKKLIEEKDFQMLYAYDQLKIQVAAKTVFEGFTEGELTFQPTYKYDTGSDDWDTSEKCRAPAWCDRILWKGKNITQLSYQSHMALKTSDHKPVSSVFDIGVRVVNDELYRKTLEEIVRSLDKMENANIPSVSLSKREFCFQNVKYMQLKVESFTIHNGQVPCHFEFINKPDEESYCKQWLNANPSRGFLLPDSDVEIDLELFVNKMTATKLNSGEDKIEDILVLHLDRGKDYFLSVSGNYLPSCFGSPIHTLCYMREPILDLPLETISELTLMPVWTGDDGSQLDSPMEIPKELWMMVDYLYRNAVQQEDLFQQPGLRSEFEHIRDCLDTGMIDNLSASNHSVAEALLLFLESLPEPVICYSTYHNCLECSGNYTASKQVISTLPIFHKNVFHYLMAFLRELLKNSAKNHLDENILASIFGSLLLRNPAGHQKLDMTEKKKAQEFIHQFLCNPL
Chain of UniProt P02545 (P02545 whole entry, looked up): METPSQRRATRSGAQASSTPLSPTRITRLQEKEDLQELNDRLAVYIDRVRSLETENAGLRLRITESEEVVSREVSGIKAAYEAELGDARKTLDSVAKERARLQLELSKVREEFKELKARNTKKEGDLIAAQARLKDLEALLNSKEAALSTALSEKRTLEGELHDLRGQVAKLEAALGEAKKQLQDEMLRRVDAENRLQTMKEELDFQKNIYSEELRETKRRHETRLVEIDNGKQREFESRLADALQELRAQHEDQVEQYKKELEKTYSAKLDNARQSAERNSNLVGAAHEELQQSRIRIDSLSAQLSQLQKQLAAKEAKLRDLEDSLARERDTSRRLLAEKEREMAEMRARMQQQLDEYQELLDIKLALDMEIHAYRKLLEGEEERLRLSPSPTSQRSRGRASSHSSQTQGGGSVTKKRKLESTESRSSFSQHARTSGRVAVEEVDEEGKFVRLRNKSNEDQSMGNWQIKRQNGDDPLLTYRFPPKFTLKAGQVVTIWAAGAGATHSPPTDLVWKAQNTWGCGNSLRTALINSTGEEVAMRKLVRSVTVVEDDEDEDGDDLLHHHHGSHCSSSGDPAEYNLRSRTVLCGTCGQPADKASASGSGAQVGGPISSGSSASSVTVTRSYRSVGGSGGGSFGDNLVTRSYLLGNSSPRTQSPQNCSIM
Chain of UniProt Q8WV07 (Q8WV07 whole entry, looked up): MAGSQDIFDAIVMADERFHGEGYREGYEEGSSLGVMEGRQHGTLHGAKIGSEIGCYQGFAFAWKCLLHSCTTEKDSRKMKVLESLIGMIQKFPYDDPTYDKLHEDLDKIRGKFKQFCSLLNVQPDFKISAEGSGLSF
Chain of UniProt Q13422 (Q13422 whole entry, looked up): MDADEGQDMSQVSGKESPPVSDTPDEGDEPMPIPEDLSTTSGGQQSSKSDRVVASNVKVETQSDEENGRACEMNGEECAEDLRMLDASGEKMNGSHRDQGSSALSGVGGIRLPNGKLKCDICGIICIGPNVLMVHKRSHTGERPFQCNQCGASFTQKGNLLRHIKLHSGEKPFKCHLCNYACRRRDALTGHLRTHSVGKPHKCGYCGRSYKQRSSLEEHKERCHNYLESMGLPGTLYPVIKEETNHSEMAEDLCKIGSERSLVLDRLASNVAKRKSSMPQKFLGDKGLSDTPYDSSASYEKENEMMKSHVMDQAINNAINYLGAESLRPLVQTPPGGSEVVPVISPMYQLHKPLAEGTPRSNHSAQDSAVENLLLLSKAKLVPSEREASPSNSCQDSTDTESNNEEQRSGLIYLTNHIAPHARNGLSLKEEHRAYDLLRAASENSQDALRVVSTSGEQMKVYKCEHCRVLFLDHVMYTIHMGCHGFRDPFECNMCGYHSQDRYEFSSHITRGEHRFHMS
Chain of UniProt Q68DH5 (Q68DH5 whole entry, looked up): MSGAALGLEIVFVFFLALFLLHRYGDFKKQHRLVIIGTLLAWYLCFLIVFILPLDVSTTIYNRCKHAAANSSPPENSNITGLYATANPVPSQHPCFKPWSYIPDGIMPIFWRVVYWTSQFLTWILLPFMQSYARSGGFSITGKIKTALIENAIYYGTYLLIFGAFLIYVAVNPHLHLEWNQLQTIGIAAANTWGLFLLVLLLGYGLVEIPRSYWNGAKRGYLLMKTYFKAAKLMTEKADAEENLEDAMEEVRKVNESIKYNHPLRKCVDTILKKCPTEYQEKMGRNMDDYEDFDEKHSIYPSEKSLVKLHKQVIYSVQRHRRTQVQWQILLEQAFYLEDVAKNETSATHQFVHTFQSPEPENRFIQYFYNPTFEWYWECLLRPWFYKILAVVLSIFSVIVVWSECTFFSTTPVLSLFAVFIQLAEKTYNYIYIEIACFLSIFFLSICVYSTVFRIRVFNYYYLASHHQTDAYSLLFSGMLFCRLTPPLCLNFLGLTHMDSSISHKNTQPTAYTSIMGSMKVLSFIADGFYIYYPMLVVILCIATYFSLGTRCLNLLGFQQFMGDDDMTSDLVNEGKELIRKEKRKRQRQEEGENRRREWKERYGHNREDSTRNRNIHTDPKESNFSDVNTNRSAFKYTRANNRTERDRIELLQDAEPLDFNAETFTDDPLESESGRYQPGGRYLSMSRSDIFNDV

Compound in this assay: C1CCN(C1)C(=O)NC2=CC=CC(=C2)NC3=NC=C(C(=N3)NCCC4=CN=CN4)Br
As to the kind of experiment: log2 fold change, soluble protein after heating vs DMSO (PISA); higher = thermal stabilisation; K562 cells, 10 uM, 30 min; active = over 0.2 and 3.5 SD of the protein, either way, in both replicates (recomputed). Summed up: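 Aliquots of K562 cells (2×10^6 cells/mL) treated with 10 μM compound for 30 min were heated for 3 min over 48°C-58°C. After pooling and extraction in PBS with 0.5% NP-40 at 4°C, soluble protein from a 21,000xg, 90 min spin was quantified by TMTpro 16plex LC-MS/MS with channel sums equalised. Thermal stability is expressed against control samples, from duplicates, as a log2 fold change.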
As to KPNA6 (UniProt O60684), the log2 fold change was 0.017.
To KDM3B (UniProt Q7LBC6) belongs -0.03; to LMBRD2 (UniProt Q68DH5), -0.073.
The value for ME2 (UniProt P23368) was 0.008; that for ILKAP (UniProt Q9H0C8) was -0.092.
The value for MFN2 (UniProt O95140) was -0.016; that for INPP5B (UniProt P32019) was -0.064; that for LARP1 (UniProt Q6PKG0) was 0.046.
MIER1 isoform 12 (UniProt Q8N108): the log2 fold change was -0.06.
To L2HGDH (UniProt Q9H9P8) belongs -0.005; to KRAS isoform 2 (UniProt P01116), 0.045.
To LTO1 (UniProt Q8WV07) belongs -0.032; to MFN1 (UniProt Q8IWA4), 0.025.
IKZF1 (UniProt Q13422): the log2 fold change is 0.051.
The value for MAP3K7 (UniProt O43318) was -0.005; that for KIF3A (UniProt Q9Y496) was -0.011; that for IMMT isoform 4 (UniProt Q16891) was 0.012.
The value for LDLR (UniProt P01130) was 0.025; that for LMNA (UniProt P02545) was -0.086.
The value for MAGI1 (UniProt Q96QZ7) was 0.012; that for MAP3K4 isoform 2 (UniProt Q9Y6R4) was 0.034.
As for IWS1 (UniProt Q96ST2), the log2 fold change was -0.067.
For INTS5 (UniProt Q6P9B9), the log2 fold change was -0.126.
